# Shown are actives, neighbours in structure and some others; about 3.2% of the full set was active somewhere.
# ERAP1 inh = ERAP1 (human) enzyme inhibition | inhibition, % at 10.7 µM | 340,000 tested, 0.15% active | AID 652197 | Q9NZ08 | recombinant ERAP1, Leu-AMC fluorescence, 60 min;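 active = mean replicate inhibition of at least 30%, or all replicates individually reaching that 30% level; inactive = mean below 30% and not every replicate reaching it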;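 note: 0% = neutral control wells and 100% = L-leucinethiol positive control wells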
# Target sequence (Q9NZ08 whole entry, looked up): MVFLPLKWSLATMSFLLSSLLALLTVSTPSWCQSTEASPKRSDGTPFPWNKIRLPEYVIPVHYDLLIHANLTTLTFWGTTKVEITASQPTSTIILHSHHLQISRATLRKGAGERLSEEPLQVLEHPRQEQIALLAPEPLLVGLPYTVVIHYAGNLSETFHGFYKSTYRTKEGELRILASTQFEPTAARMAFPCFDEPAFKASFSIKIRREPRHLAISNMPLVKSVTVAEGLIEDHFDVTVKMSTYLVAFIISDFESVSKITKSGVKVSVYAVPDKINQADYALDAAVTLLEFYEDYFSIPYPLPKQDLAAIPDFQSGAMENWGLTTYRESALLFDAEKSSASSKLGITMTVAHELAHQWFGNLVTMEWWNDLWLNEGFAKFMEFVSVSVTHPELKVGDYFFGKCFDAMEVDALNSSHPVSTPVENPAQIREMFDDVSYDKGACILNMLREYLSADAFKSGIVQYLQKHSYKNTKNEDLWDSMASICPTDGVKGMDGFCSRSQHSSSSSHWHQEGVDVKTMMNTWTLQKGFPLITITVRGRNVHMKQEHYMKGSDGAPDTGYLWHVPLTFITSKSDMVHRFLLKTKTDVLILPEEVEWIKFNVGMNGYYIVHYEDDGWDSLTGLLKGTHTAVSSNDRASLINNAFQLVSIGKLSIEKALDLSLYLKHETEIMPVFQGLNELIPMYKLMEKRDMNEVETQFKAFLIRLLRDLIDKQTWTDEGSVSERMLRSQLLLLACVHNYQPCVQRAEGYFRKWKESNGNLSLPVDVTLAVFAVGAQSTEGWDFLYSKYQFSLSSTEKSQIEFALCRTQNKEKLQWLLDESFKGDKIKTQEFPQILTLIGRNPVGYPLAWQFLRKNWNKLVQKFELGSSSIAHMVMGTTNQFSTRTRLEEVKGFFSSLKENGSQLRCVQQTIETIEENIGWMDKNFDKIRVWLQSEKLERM
# CaV13 FRET inh = Disruptors of the CACNA1D IQ motif to Ca2+-dependent inactivation inhibitor domain association, primary screening, Förster resonance energy transfer in intact living …; HEK cells, CFP/YFP FRET ICDI-IQ, plate reader, 10 min; percent FRET-ratio fall versus neutral wells; 340,000 tested, 0.098% active; inhibition, % at 12.3 µM;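 active = mean replicate inhibition of at least 30% and at least 1% of replicates passing that level; inconclusive = only one of the two criteria is met; inactive = neither criterion is met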;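 note: 0% = median of the neutral control wells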
# PGC1a acetyl inh = lowers PGC1a acetylation signal in U2OS cells | AlphaScreen anti-acetyl-lysine; with virally co-expressed GCN5 acetyltransferase | inhibition, % at 15.6 µM | 350,000 tested, 0.17% active | AID 651687;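 active = every replicate shows inhibition of at least 40%; inconclusive = mean inhibition at least 40% but some replicate below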;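 note: 0% = neutral control wells and 100% = positive control wells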
# INS-1E GSIS act = primary screen for activators of insulin secretion dependent on glucose, INS-1E cells, GLuc reporter luminescence. INS-1E GLuc reporter insulin secretion, 2-3 h. activation, % at 16.6 µM. 370,000 tested, 0.61% active;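 active = lowest replicate activation of at least 40%, so every replicate reaches that level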;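 note: 0% = median of neutral control wells and 100% = median of IBMX positive control wells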
# DENV2 CPE rescue = protects cells from dengue virus 2 cytopathic effect; DENV2-infected cells, cytopathic effect rescue, plate reader; CPE inhibition, % at 9.99 µM; 350,000 tested, 1.7% active; AID 651640; in the data active = CPE inhibition above about 20%, passing the limit was not always enough; inconclusive = no clear call, values can overlap the other calls; tested in BHK-21 cells;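 note: 0% = median of neutral control wells and 100% = median of positive control wells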
# rRNA inh HTS = inhibitors of bacterial rRNA selective over humanized ribosomes. E. coli WT GFP vs humanized-ribosome RFP mutants, fluorescence, 24 h; active compounds read low; DMSO median 0, no signal -100. GFP signal change (wild-type ribosome), % (test concentration not listed). 350,000 tested, 1.6% active;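 active = significant combined selectivity score with lowered wild-type GFP, culture density cut under 30%, mutant RFP and density less affected; inactive = any of these conditions unmet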
# The depositor's hits bear a star; ? = inconclusive; . = no result given; ! = a repeat was not active.
SMILES,ERAP1 inh,CaV13 FRET inh,PGC1a acetyl inh,INS-1E GSIS act,DENV2 CPE rescue,rRNA inh HTS
O=C(N/N=C/C1CC=CCC1)c1ccc(Cl)cc1O (stereo not drawn),2.7,-5.6,-7.0,-31.7,-2.0,-28.8*
C[C@@H]1CCCCO[C@@H](CN(C)S(C)(=O)=O)[C@H](C)CN([C@H](C)CO)C(=O)c2cc(NC(=O)Nc3ccccc3)ccc2O1,-2.0,.,3.6,-12.2,-11.0,2.0
CC(C)(C)OC(=O)N[C@@H](Cc1ccccc1)c1nnc(S(=O)(=O)Cc2ccccc2)o1,.,-6.4,.,169.4*,.,.
CO[C@@H]1CN(C)C(=O)c2cc(NS(=O)(=O)CC(F)(F)F)ccc2OC[C@H](C)N(Cc2nccs2)C[C@H]1C,.,.,13.8,-5.5,.,-1.9
Cc1ccc(C)c(NC(=O)C2CC(O)CN2C(=O)Oc2ccccc2)c1 (stereo not drawn),39.3*,-6.1,0.7,-1.0,-0.8,4.2
COc1ccc(C[C@@H]2OC3(C=CC(=O)C=C3)O[C@H]2Cc2ccc(OC)cc2)cc1,.,.,90.0*,.,.,.
C[C@H]1CCCCO[C@@H](CN(C)C(=O)c2ccccc2)[C@@H](C)CN([C@@H](C)CO)C(=O)c2cc(NC(=O)Cc3ccccc3)ccc2O1,-0.7,.,4.5,-22.1,-9.5,-0.5
C[C@@H]1CCCCO[C@@H](CN(C)S(=O)(=O)c2ccc(Cl)cc2)[C@@H](C)CN([C@@H](C)CO)C(=O)c2cc(NC(=O)Nc3ccc(F)cc3)ccc2O1,-0.9,.,0.5,-3.3,28.8*,1.1
COc1cccc(C(=O)/C=C2\Sc3ccccc3N2C)c1,9.8,-5.3,-24.8,3.2,1.3,-28.5*
C[C@H](CO)N1C[C@H](C)[C@H](CN(C)C(=O)C2CCOCC2)Oc2ncc(-c3cccnc3)cc2C1=O,-2.3,.,8.5,20.9,-1.9,0.7
Cc1ccc(CCSc2ccc(F)cc2)cn1,0.3,-4.0,1.7,-1.2,-1.1,-21.7*
COc1ccc(CCNC(=O)Cc2ccccc2)cc1OC,-2.5,-21.3,-6.8,29.6,-1.4,14.1
O=C(N[C@H](C(=O)N1CCC[C@H]1C(=O)NC1CCCC1)C1CCCCC1)c1ccc(Cl)cc1Cl,0.4,-2.2,.,-28.3,-8.5,-28.0*
O=C(c1ccc(N2CCN(C(=O)c3ccccc3)CC2)cc1)c1cccc(F)c1,5.8,-4.0,.,-34.6,65.2*,-21.3
COc1ccc(CN(C)C[C@H]2OCCCC[C@H](C)Oc3ccc(NC(=O)CCC(F)(F)F)cc3C(=O)N([C@@H](C)CO)C[C@@H]2C)cc1,1.6,-2.5,-5.9,9.8,43.7*!,2.7
O=C(c1cccc(-c2cncc3nccn23)c1)N1CCOCC1,0.1,-2.7,-19.1,2.1,10.0,16.2
C[C@@H]1CN([C@H](C)CO)S(=O)(=O)c2ccc(C3=CCCCC3)cc2O[C@H]1CN(C)Cc1ccccc1,.,.,42.9*,16.0,.,5.6
COc1ccc2cc(C(C)=O)c(=O)oc2c1,.,-3.6,.,13.3,.,.
COc1ccc(Nc2ccc(S(=O)(=O)N3CCCCC3)cc2[N+](=O)[O-])cc1Cl,1.3,-5.6,-3.0,-22.8,40.7*,1.8
CCC(=O)Nc1ccc2c(c1)C(=O)N(C)C[C@@H](OC)[C@@H](C)CN(C(=O)COC)[C@H](C)CO2,0.1,.,4.6,15.7,21.8*,1.4
COc1ccc(NC(=O)Nc2ccc3c(c2)CC(=O)N([C@H](C)CO)C[C@@H](C)[C@H](CN(C)S(=O)(=O)c2ccc(C)cc2)O3)cc1,-2.7,.,2.2,0.8,34.3*,-2.8
CC1(C(=O)NS(=O)(=O)c2ccccc2Cl)CCN1C(=O)C1(c2ccccc2)CCCC1 (stereo not drawn),18.2,-4.1,.,92.2*,16.1,-1.0
Clc1ccc(-c2cc(CN3CCCCC3)no2)cc1Cl,-0.3,-4.7,.,-5.8,7.5,-5.2
CC(=O)N(C)C[C@@H]1Oc2ncc(C#CCc3ccccc3)cc2C(=O)N([C@@H](C)CO)C[C@@H]1C,0.4,.,4.2,-14.1,?,1.9
COc1ccc(CCNC(N)=S)cc1OC,.,-4.3,-1.7,52.8*,.,.
SMILES,ERAP1 inh,CaV13 FRET inh,PGC1a acetyl inh,INS-1E GSIS act,DENV2 CPE rescue,rRNA inh HTS
C[C@@H]1CN([C@@H](C)CO)C(=O)c2cc(-c3cccnc3)cnc2O[C@@H]1CN(C)C(=O)C1CCCCC1,.,.,-1.3,12.0,.,4.5
COc1ccc2c3c([nH]c2c1)[C@@H](CO)N(C(=O)c1ccccn1)CC31CCN(C(=O)C2CCC2)CC1,0.1,.,.,16.1,2.3,3.0
O=C(NC(=S)N1CCOCC1)c1cn(-c2ccccc2)nc1-c1ccccc1,1.9,-2.3,0.0,-15.1,-4.2,-19.0*
Nc1nc(F)nc2c1ncn2[C@@H]1O[C@H](CO)[C@@H](O)[C@H]1O,-3.9,-4.2,82.6*,.,-24.2,.
COc1ccc(C#Cc2cnc3c(c2)C(=O)N([C@@H](C)CO)C[C@H](C)[C@H](CN(C)C(=O)Nc2cccc(OC)c2)O3)cc1,.,.,1.6,-19.5,.,-1.4
CC1=NOC(=O)/C1=C\c1ccc(-c2ccc(Br)cc2)o1,0.8,2.5,-11.0,-1.1,-9.3,-9.9
CO[C@H]1CC[C@@H]2CCOc3ccc(C#N)cc3C(=O)N(C)C[C@@H](OC)[C@H](C)C(=O)N(C)C[C@H]1O2,-2.7,.,.,7.5,3.7,0.5
CC(=O)Nc1cccc2c1O[C@@H](CN(C)C)[C@H](C)CN(C)C2=O,.,.,.,16.6,.,0.5
COc1cccc(CN2CC3(CN(C)C3)c3c([nH]c4cc(OC)ccc34)[C@H]2CO)c1,0.3,.,14.3,1.6,0.2,5.5
O=C(C[C@H]1CC[C@H]2[C@@H](COC[C@H](O)CN2C(=O)Cc2ccccc2)O1)NC1CCC1,-4.7,.,-1.3,5.0,37.7*,3.3
COc1ccc(CCNC(=O)CSc2n[nH]c(N)n2)cc1OC,-0.2,-4.2,4.2,86.4*,-3.0,3.4
CCSc1nnc([C@H](Cc2ccccc2)NC(=O)OC(C)(C)C)o1,.,-4.0,-3.2,.,.,.
C[C@@H]1CN([C@@H](C)CO)C(=O)Cc2cc(NS(=O)(=O)c3cn(C)cn3)ccc2O[C@@H]1CN(C)C(=O)Nc1ccc2c(c1)OCO2,-0.7,.,-3.3,2.3,28.2*,1.0
C[C@H]1CCCCO[C@@H](CN(C)S(=O)(=O)c2cccs2)[C@@H](C)CN([C@@H](C)CO)C(=O)c2cc(NC(=O)Nc3ccc4c(c3)OCO4)ccc2O1,0.8,.,9.6,2.8,-1.8,-1.5

# Bioassay records: PubChem BioAssay, Broad Institute
